# Measurements published in PubChem BioAssay AID743287 (Broad Institute, 2014).
# Screen size: about 370,000 compounds; about 2,300 (0.62%) were called active.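 The calls were made as follows: active = lowest replicate activation of at least 40%, so every replicate reaches that level; inactive = the rest.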 For the sample, actives were picked, then their nearest neighbours and some compounds at random.
# Assay: GLuc luminescence reporter in INS-1E cells, primary screen for activators of glucose-dependent secretion of insulin (AID 743287);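 also: 0% = median of neutral control wells and 100% = median of IBMX positive control wells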
# Settings: INS-1E GLuc reporter insulin secretion, 2-3 h, at 16.6 µM, stronger effect = higher value
row,SMILES,activation
1,CC1CCN(c2nc3c(c(=O)[nH]c(=O)n3C)n2CCCc2ccccc2)CC1,3.62% (inactive)
2,CCC(=O)N1C[C@@H](C)[C@H](OC)CN(C)C(=O)c2ccc(NC(=O)C3CCOCC3)cc2OC[C@@H]1C,8.65% (inactive)
3,O=C(COC(=O)c1cccc(Br)c1)Nc1cccc2c1C(=O)c1ccccc1C2=O,98% (active)
4,COCCNC(=S)N(CCc1c(C)[nH]c2ccc(C)cc12)Cc1cccnc1,-2.95% (inactive)
5,C/C=C/c1ccc2c(c1)O[C@H](CN(C)C)[C@H](C)CN([C@H](C)CO)S2(=O)=O,14.9% (inactive)
6,NC(=O)COc1ccccc1C(=O)NC12CC3CC(CC(C3)C1)C2,17.8% (inactive)
7,CN1C(=O)c2cc(NS(C)(=O)=O)ccc2OC[C@H]2O[C@H](CC(=O)NCc3ccccc3)CC[C@H]21,4.81% (inactive)
8,CC(C)(C)c1ccc(S(=O)(=O)NC(=O)C2(C)CCN2C(=O)CC2CC2)cc1 (stereo unspecified),7.26% (inactive)
9,CN1C(=O)c2cc(NC(=O)Cc3ccccc3)ccc2OC[C@H]2O[C@H](CC(=O)NCc3ccc(Cl)cc3)CC[C@H]21,-7.02% (inactive)
10,CCOC(=O)c1cc(S(=O)(=O)NCCc2ccc(OC)c(OC)c2)cn1C,13.8% (inactive)
11,O=C(Nc1ccc(C(F)(F)F)cc1)N[C@@H]1CC[C@H](CC(=O)N2CCCCC2)O[C@H]1CO,-5.98% (inactive)
12,COC(=O)c1c(C)oc(C)c1S(=O)(=O)Nc1ccc(C(C)C)cc1,52.6% (active)
13,C=CS(=O)c1sc(Cl)c(N2CCOCC2)c1[N+](=O)[O-] (stereo unspecified),99.9% (active)
14,CC(C)C#Cc1ccc2c(c1)O[C@H](CN(C)CC1CCOCC1)[C@@H](C)CN([C@H](C)CO)S2(=O)=O,-18.8% (inactive)
15,C[C@H](CO)N1C[C@H](C)[C@@H](CN(C)C)Oc2ncc(-c3cccc(F)c3)cc2C1=O,-1.15% (inactive)
16,O=C(CNC(=O)c1cc(S(=O)(=O)N2CCOCC2)ccc1N1CCCC1)Nc1ccc(F)c(F)c1,-28.2% (inactive)
17,CC(C)CC#Cc1ccc2c(c1)O[C@H](CN(C)Cc1cccnc1)[C@H](C)CN([C@@H](C)CO)S2(=O)=O,-26.2% (inactive)
18,Cc1ccccc1-c1ccc([C@H]2[C@H](CO)N3C(=O)CN(C(=O)c4cccnc4)C[C@@H]23)cc1,4.01% (inactive)
19,O=C1NCCOCc2cn(nn2)CC[C@@H]1Cc1ccccc1,9.64% (inactive)
20,COc1ccc(C(=O)OCC(=O)Nc2cc(C)on2)cc1F,12.4% (inactive)
21,Cc1ccccc1NC(=O)COc1cccc2c1CCNC2=O,23.1% (inactive)
